The text below walks through data of PubChem BioAssay AID485297 (National Center for Advancing Translational Sciences (NCATS), 2010).

Out of some 320,000 compounds screened, about 9,100 (2.8%) were called active. Entries that show only a call come without a potency. Another 3% or so got no clear call; they are omitted. Calls come from the whole dose curve; as a rule, active = well fitted activation curve with a large enough effect; inconclusive = small, poorly fitted or top-dose-only effect; inactive = no such curve, though single readings can be large or run the other way. The full list was thinned out, with actives kept by preference.
Potency is the fitted concentration of half-maximal effect.

A short description of this assay: qHTS Assay for Rab9 Promoter Activators. Note: nearly all actives have a fitted effect of over 60% in size. The following applies: Huh7 Rab9 promoter-luciferase reporter, luminescence, 24 h; series mostly up to 9.22 µM. Put shortly:
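Rab9 promoter-driven luciferase in stably transfected Huh7 cells; 1500 cells/well rested 2 h, exposed to compound in DMSO for 24 h at 37 °C, 5% CO2. Luminescence read 10 min after adding luciferase reagent at ambient temperature.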
Turning to `O=C(COC(=O)c1ccccc1Br)Nc1nnc(-c2ccccc2)o1`, the Potency entry is “inactive”. Regarding `Cc1cccc(NC(=O)NC(=S)NC(=O)c2ccccc2)c1`, the Potency result was “inactive”. For the compound `CC(=O)Nc1ccc(S(=O)(=O)NC(C)C(=O)OCCOc2ccc(F)cc2)cc1` (stereo unspecified), the Potency entry is “inactive”.

For the compound `COc1ccc(-c2cc(C(=O)NCCCn3ccnc3)no2)cc1`, the Potency result was “inactive”. `Cc1cnc(C(=O)OCC(=O)N2CCc3ccccc32)cn1`: the Potency entry is “inactive”. With `O=C(Nc1cc2ccccc2oc1=O)C1CCCCC1`, the Potency is 562 nM (active).

Regarding `COc1ccccc1-c1cc(C(=O)NCCCn2ccnc2)no1`, the Potency entry is “inactive”. For `c1ccc(CCc2nc(-c3ccncc3)no2)cc1`, the Potency entry was “inactive”. With `Cc1cccc(C)c1NC(=O)COC(=O)c1c(C)nn(-c2ccccc2)c1C`, the Potency result was “inactive”. Under `COc1cccc(-c2nc3cc(C)ccc3o2)c1` stands 3980 nM (active); under `Cc1ccnc(NC(=O)CNC(=O)c2ccccc2)c1`, “inactive”. As for `CC(=O)c1ccc(S(=O)(=O)NCCC(=O)N2CCN(c3ccccn3)CC2)cc1`, the Potency entry was “inactive”. Regarding `CC(C)c1ccc(Nc2ncccc2C#N)cc1`, the Potency is 3550 nM (active). As for `Cc1cc(-c2n[nH]c(=S)n2/N=C/C(Br)=C/c2ccccc2)n[nH]1`, the Potency entry was “inactive”. The entry for `Cc1ncc(CO)c(/C=N/NC(=O)c2cccc(S(=O)(=O)N3CCCC3)c2)c1O` is “inactive”. Consider `CCOC(=O)c1ccc(NC(=O)Cc2cccs2)cc1`, for which the Potency was 4470 nM (active). The entry for `COc1ccc([C@H]2CC(=O)C=C(c3ccc(OC(F)(F)F)cc3)C2)cc1OC` is “inactive”; for `COc1ccc(C2=NN(C(=O)CSc3nnnn3C)C(c3ccco3)C2)cc1` (stereo unspecified) it is “inactive”. `Cn1c(=O)c(C(=O)Nc2ncccn2)c(O)c2ccccc21`: the Potency was 3160 nM (active). Under `Cn1c(CCC(=O)OCC(=O)NCc2ccccc2Cl)nc(=O)c2ccccc21` stands “inactive”; under `Cc1ccc(NC(=O)CCCNC(=O)c2ccc(Cl)cc2)cc1S(=O)(=O)N1CCCCC1`, “inactive”; under `COc1ccccc1C(=O)Nc1ccc(OCC(=O)N2CCCCC2)cc1`, “inactive”. Regarding `C[C@H](NC(=O)c1[nH]cnc1C(=O)Nc1nccs1)c1ccccc1`, the Potency result is “inactive”. `CCOC(=O)c1ccc(-c2ccc(C(=O)Nc3cccnc3)o2)cc1`: the Potency is 2240 nM (active). Under `CN(C)C(CNC(=O)c1ccc(OCc2cn3ccccc3n2)cc1)c1ccco1` (stereo unspecified) stands “inactive”; under `CCCn1nc(C(=O)OCc2nc(N)nc(Nc3ccccc3C)n2)c2ccccc2c1=O`, “inactive”; under `O=C(O)Cc1sc(-c2ccccc2)nc1-c1cccs1`, “inactive”.

As for `COCCNc1nc2nonc2nc1N1CCCC1c1nccs1` (stereo unspecified), the Potency result was “inactive”. Take `CN(Cc1ccccc1)C(=O)CSc1nc2ccccc2[nH]1`: the Potency result was “inactive”. For `Cc1cc(C)nc(N2CCC(C(=O)Nc3ccc4c(c3)OCCO4)CC2)n1`, the Potency result is “inactive”. Under `CC(C)CNC(=S)Nc1ccc(F)cc1` stands “inactive”. For `CSc1ccc(C#N)cc1NC(=O)c1cccc(Cl)c1`, the Potency result was “inactive”. For the compound `O=S(=O)(Nc1ccc2nc(N3CCOCC3)sc2c1)c1ccccc1`, the Potency is 2820 nM (active).

Take `O=C(CN1CCc2ccccc2C1)Nc1cccc(S(=O)(=O)N2CCOCC2)c1`: the Potency result is “inactive”. With `Cc1ccc(Nc2nnc(SC(C)C(=O)NC3CC3)s2)cc1` (stereo unspecified), the Potency entry was “inactive”. Turning to `O=C(CNC(=O)c1ccccc1Br)NNC(=O)c1cccs1`, the Potency result was “inactive”. Regarding `CCn1c(SCC(=O)Nc2nc3ccc(OC)cc3s2)nnc1-c1ccoc1C`, the Potency entry was “inactive”. With `COc1ccc(C(=O)OC(C)C(=O)NC2CCCC2)cc1S(=O)(=O)N1CCOCC1` (stereo unspecified), the Potency entry was “inactive”. As to `NC(=O)CSc1nnc(NC(=O)c2ccc3ccccc3c2)s1`, the Potency is 2820 nM (active). In the case of `O=C(c1ccc2nc(N3CCOCC3)sc2c1)N1CCN(c2ccc(Cl)cc2)CC1`, the Potency result was “inactive”. The figure for `Nc1c(C(=O)c2cccs2)sc2nsc(SCCN3CCCCC3)c12` is 2510 nM (active).

Turning to `COc1ccc(C(=O)NCC(=O)N/N=C/c2cccnc2)cc1`, the Potency result was “inactive”.

Regarding `CN(C(=O)CC1C(=O)NCCN1Cc1ccc2ccccc2c1)C1CCOCC1` (stereo unspecified), the Potency entry was “inactive”.

As for `O=C(NNC(=O)c1ccc(Cl)cc1Cl)c1cccs1`, the Potency was 3550 nM (active). For `O=C(Nc1ccccc1)c1ccc(NC(=O)c2cccs2)cc1`, the Potency result is “inactive”. The figure for `Cc1ccc(-c2nc(COC(=O)c3c(C)noc3C)cs2)cc1` is 3550 nM (active); for `CN(C)C(=O)c1ccc(NC(=O)COC(=O)c2cc3c(s2)CCCCC3)cc1` it is “inactive”. `CC(NC(=O)CN(C)S(=O)(=O)c1ccc(F)cc1)C1CC2CCC1C2` (stereo unspecified): the Potency entry is “inactive”. As for `CC(=O)Nc1ccc(S(=O)(=O)Nc2cccc(NC(=O)C(C)(C)C)c2)cc1`, the Potency result is “inactive”. Under `COc1ccc(C(=O)Nc2ccccc2C(=O)N/N=C/c2ccc(O)c(OC)c2)cc1` stands “inactive”; under `CC(=O)c1sc(N/N=C\c2ccc(C)cc2)nc1C`, 2000 nM (active). Consider `O=c1c2cc(-c3ccccc3)sc2nc2n1N=C(c1cccs1)CS2`, for which the Potency was 1120 nM (active). On to `CC(C)CNC(=O)CC(NCC(C)C)C(=O)O` (stereo unspecified), for which the Potency entry was “inactive”.

Take `CC(=O)c1c(C)[nH]c(C(=O)Nc2cc(S(=O)(=O)N(C)C)ccc2C)c1C`: the Potency result is “inactive”. Under `O=C(O)c1cc(S(=O)(=O)Nc2ccc3cn[nH]c3c2)ccc1Br` stands “inactive”; under `CC(C)(CNC(=O)CNC(=O)C1CCCCC1)N1CCOCC1`, “inactive”; under `c1ccc2[nH]c(-c3nc4ccccc4[nH]3)nc2c1`, 631 nM (active).

Turning to `COc1ccc(N(CC(=O)NCCSCc2cccc(Cl)c2)S(C)(=O)=O)cc1`, the Potency entry was “inactive”. Take `Cc1sc2ncnc(SCC(=O)Nc3ccc(CN4CCCC4)cc3)c2c1C`: the Potency result was “inactive”. As for `COc1ccc(C(=O)NC2CCN(C(=S)Nc3ccccc3)CC2)cc1`, the Potency result is “inactive”. Regarding `COc1ccc2nc(N3CCN(C(=O)c4ccc([N+](=O)[O-])o4)CC3)sc2c1`, the Potency result was “inactive”. `O=C(NNC(=O)C1CCC1)c1ccccc1`: the Potency result was “inactive”.

In the case of `O=C(Nc1cccc(NC(=O)c2ccc(Br)cc2)c1)c1ccccc1`, the Potency entry was “inactive”. Under `CC(C)(C)C(=O)Nc1ccc(-c2cn3cccnc3n2)cc1` stands 3980 nM (active); under `Cc1ccc(NC(=O)CCCNC(=O)c2ccc(Cl)cc2)cc1S(=O)(=O)N1CCOCC1`, “inactive”. The entry for `CCN(CC(=O)Nc1ccc(OC)cc1)C(=O)CSCc1ccc(C)cc1` is “inactive”. Turning to `COC(=O)C1=C(C)NC(=S)NC1c1ccc(OCC(=O)N2CC(C)OC(C)C2)c(OC)c1` (stereo unspecified), the Potency entry is “inactive”. For `CCCC(=O)N(CCN1CCOCC1)c1nc2ccc(OCC)cc2s1`, the Potency result is “inactive”. As to `CC(=O)Nc1ccccc1C(=O)C(=O)Nc1ccc(F)cc1`, the Potency is 2510 nM (active). The entry for `CCOC(=O)CSc1nccc(N(C)C)c1C#N` is “inactive”; for `CCN1CCC(=NNC(=O)c2ccc(C)c([N+](=O)[O-])c2)CC1` it is “inactive”.
